Source: PubChem BioAssay (NCATS)
Values without a mark were called inactive. Active and inactive are the calls of the source. The call rests on the fitted dose curve; in most records, active means well fitted inhibition curve with a large enough effect; inconclusive means small, poorly fitted or top-dose-only effect; inactive means flat fitted curve, though single readings scatter.
Potency means the concentration at half of the fitted maximal effect.

These compounds were tested against Luciferin 4-monooxygenase (Photinus pyralis) (UniProt P08659) (assay: Primary firefly luciferase (FLuc) qHTS assay for identification of artifact compounds. (AID 1845220; further: nearly all actives have a fitted effect of over 60% in size)). Settings: purified firefly luciferase, luminescence, 5 min; series mostly up to 54.1 µM; activity change, negative = inhibition: at the top concentration.
Description: PI: Alexander Tropsha Ph.D.
UNC Eshelman School of Pharmacy
University of North Carolina, Chapel Hill, North Carolina
Hits from high-throughput screening (HTS) of chemical libraries are often false positives due to their interference with the assay detection technology. In response to this problem, we generated the largest publicly available library of chemical liabilities and developed a free webtool to predict HTS artifacts, both of which are described herein. More specifically, we generated, curated, and integrated HTS datasets for thiol reactivity, redox activity, and luciferase (firefly and nano) activity. Using these curated datasets, we developed and validated several Quantitative Structure-Interference Relationship (QSIR) models to predict nuisance behavior. […] These models were employed for virtual profiling of the National Center for Advancing Translational Science's (NCATS) in-house library, and 256 compounds for each assay were selected for the experimental validation of nuisance behavior. The BA for these external predictions ranged from 58 to 78% for compounds within the applicability domains of the models. […] The models developed in this study, along with aggregation models previously developed by our group (SCAM Detective) were implemented in "Liability Predictor," an online tool which may be used as part of chemical library design or for triaging HTS hits. Both the models and the curated datasets are publicly available at https://liability.mml.unc.edu/.
SEQUENCE No. (e.g., 1, 2, 3, etc.); […] (e.g., Cells, Incubation, Reagent, etc.); VALUE; DESCRIPTION.
1; Reagent; 3 uL; Luciferase substrate mixture.
2; Compounds and control; 16 nL; Kalypsis pin tool (Wako USA) equipped with a 1536-well pin head.
4; Reagent; 1 uL; Luciferase enzyme.
6; Detection; Luminescence, ViewLux microplate reader.
NOTES (numbers refer to Sequence numbers above)
1. 3 uL of luciferase substrate mixture containing D-luciferin and ATP (final concentrations of 10 uM and 10 uM, respectively) in assay buffer (10 mM Mg-acetate, 0.01% Tween-20, 0.05% bovine serum albumin, 50 mM Tris acetate, pH 7.6) was dispensed into all wells of a 1536-well assay plate (solid-bottom white plate; Greiner Bio One, Monroe, NC).
2. A Wako Pin-tool (Wako Automation, Richmond, VA) was used to transfer 16 nL of compounds (consisting of 7-plates in qHTS format, final concentration range 18.3 nM to 114 uM) or control PTC124 (final concentration range 1.22 nM to 40 uM).
3. 15 min. incubation at room temperature protected from light.
4. 1 uL of luciferase enzyme (final concentration 10 nM, Photinus pyralis luciferase) or buffer was dispensed for a final assay volume of 4 uL.
5. Plates were centrifuged (121xg, 15 seconds) and incubated for 5 minutes.
6. Samples were read for luminescence on a ViewLux CCD imager (PerkinElmer). Data were normalized to no-enzyme (0% activity) and no-inhibitor (DMSO; 100%) controls and the resulting percent inhibition data were fitted to a 4-parameter Hill equation using NCATS in-house software.
For C=CC(=O)N1CCC[C@@H](n2nc(-c3ccc(Oc4ccccc4)cc3)c3c(N)ncnc32)C1, the “activity change, negative = inhibition” value was 0.0789%.
Cc1cnc(-c2cnc(NCCNc3ccc(C#N)cn3)nc2-c2ccc(Cl)cc2Cl)[nH]1 was tested, and the “activity change, negative = inhibition” value was -8.14%.
In the case of NC(=O)c1c(OCc2c(F)cc(Br)cc2F)nsc1NC(=O)NCCCCN1CCCC1, the “activity change, negative = inhibition” value was 3.39%.
With Cc1c(Cn2c(C)nc3c(C(=O)O)cc(N4CCOCC4)cc32)cccc1C(F)(F)F the “outcome” value was “inactive”.
In the case of COCCOc1ccc2c(c1)ncn2-c1ccc2cccc(N3CCC(N)CC3)c2n1, the “outcome” value was “inactive”.
CC(C)c1cc(C(=O)N2Cc3ccc(CN4CCN(C)CC4)cc3C2)c(O)cc1O was tested, and the “outcome” value was “inactive”.
In the case of COc1cccc2c(NCc3ccccc3)nc(-n3c(N)nc4ccccc43)nc12, the “activity change, negative = inhibition” value was -12.2%.
CC(=O)c1c(C)c2cnc(Nc3ccc(N4CCNCC4)cn3)nc2n(C2CCCC2)c1=O was tested, and the activity change, negative = inhibition was 1.06% [at 6.45 µM].
In the case of Nc1cccc(-c2cc3c(Oc4cccc(O)c4)ncnc3[nH]2)c1, the “outcome” value was “inactive”.
Cc1ccc(CN2CCNCC2)cc1NC(=O)CNc1ccc(F)c(F)c1 was tested, and the “outcome” value was “inactive”.
With Clc1ccc2ncc(-c3cccc(NC4CNC4)n3)n2c1 the “outcome” value was “inactive”.
COC(=O)Nc1nc2ccc(C(=O)c3ccc(F)cc3)cc2[nH]1 was tested, and the “outcome” value was “inactive”.
In the case of c1ccc2c(CCNc3ccc(Nc4ccncc4)cc3)c[nH]c2c1, the “outcome” value was “inactive”.
CC1COC2(CCN(c3nc(=O)c4cc(C(F)(F)F)cc([N+](=O)[O-])c4s3)CC2)O1 (stereo not given) was tested, and the “activity change, negative = inhibition” value was 4.12%.
For Cc1[nH]nc2ccc(-c3cncc(OC[C@@H](N)Cc4ccccc4)c3)cc12, the “activity change, negative = inhibition” value was -4%.
C=CCn1c(=O)c2cnc(Nc3ccc(N4CCN(C)CC4)cc3)nc2n1-c1cccc(C(C)(C)O)n1 was tested, and the “outcome” value was “inactive”.
For Cc1nc(Nc2n[nH]c3c2CN(C(=O)N[C@H](CN(C)C)c2ccccc2)C3(C)C)c2sccc2n1, the “activity change, negative = inhibition” value was 1.02%.
In the case of COc1cc2c(NC3CCN(C(C)C)CC3)nc(C3CCCCC3)nc2cc1OCCCN1CCCC1, the “outcome” value was “inactive”.
With CN1CCC(CNc2ccc3ncc(-c4cccc(OC(F)(F)F)c4)n3n2)CC1 the “outcome” value was “inactive”.
In the case of Cc1ccc(C(N)=O)cc1Nc1nccc(-c2cn(C(C)C)c3cnccc23)n1, the “activity change, negative = inhibition” value was -7.27%.
In the case of CNC(=O)c1cc(Oc2ccc(NC(=O)Nc3cc(C(C)(C)C)nn3-c3ccc4ncccc4c3)c(F)c2)ccn1, the “activity change, negative = inhibition” value was 4.25%.
For C[C@@H]1COC(Nc2ccc3ncnc(Nc4ccc(OCc5nccs5)c(Cl)c4)c3c2)=N1, the Potency was 19 µM (active).
For CNc1nccc(-c2cccnc2Oc2cc(C(=O)Nc3cccc(C(F)(F)F)c3)ccc2C)n1, the “outcome” value was “inactive”.
In the case of Cc1cc(Nc2ncnc3ccc(-c4ccc(CNCCS(C)(=O)=O)o4)cc23)ccc1Oc1ccn2ncnc2c1, the “activity change, negative = inhibition” value was 3.28%.
CNC(=O)c1ccc(N2C(=S)N(c3cnc(C#N)c(C(F)(F)F)c3)C(=O)C23CCC3)cc1F was tested, and the “activity change, negative = inhibition” value was -8.58%.
In the case of CNC(=O)c1ccccc1Nc1nc(Nc2ccc(N3CCOCC3)cc2OC)ncc1Cl, the “outcome” value was “inactive”.
In the case of COc1cc(-c2nn(C3CCC(N4CCN(C(C)=O)CC4)CC3)c3ncnc(N)c23)ccc1NC(=O)c1cc2ccccc2n1C (stereo not given), the “activity change, negative = inhibition” value was -8.44%.
O=C(Nc1ncc(-c2cc(C(F)F)nn2-c2c(Cl)cccc2Cl)s1)C1CC1 was tested, and the “activity change, negative = inhibition” value was 1.44%.
O=C(O)CCCc1c[nH]c2ccccc12 was tested, and the “outcome” value was “inactive”.
Cc1c(C)n(Cc2ccc(-c3ccccc3C(=O)O)cc2)c2ccc(C(=O)N[C@@H](C)c3ccc([N+](=O)[O-])cc3)cc12 was tested, and the “activity change, negative = inhibition” value was -11%.
N#Cc1c(O)c2c(-c3ccc(-c4ccccc4O)cc3)csc2[nH]c1=O was tested, and the “activity change, negative = inhibition” value was -21.9%.
COc1cccc(Nc2c(C(N)=O)cnc3c(C)cc(S(=O)(=O)c4cccc(C(=O)N(C)C)c4)cc23)c1 was tested, and the “activity change, negative = inhibition” value was -5.5%.
With CC(=O)Nc1sc2c(c1-c1nc3ccccc3s1)CNC2 the “activity change, negative = inhibition” value was -2.5%.
With Cc1cn2c(-c3cn[nH]c3)cnc2c(Nc2ccc(C(=O)N3CCNCC3)cc2F)n1 the “outcome” value was “inactive”.
In the case of O=C(CCCCCCC(=O)Nc1ccc([C@H]2O[C@@H](CSc3nc(-c4ccccc4)c(-c4ccccc4)o3)C[C@@H](c3ccc(CO)cc3)O2)cc1)NO, the “activity change, negative = inhibition” value was -0.846%.
Clc1cccc(-n2nnnc2NCc2ccccc2Oc2ccccn2)c1Cl was tested, and the “outcome” value was “inactive”.
In the case of O=C1CCC[C@@H]2[C@H]3CCC[N+]4([O-])CCC[C@@H](CN12)[C@@H]34 (stereo not given in full), the “activity change, negative = inhibition” value was 1.13%.
For CC(C)c1cc(-c2n[nH]c(=O)n2-c2ccc3c(ccn3C)c2)c(O)cc1O, the “activity change, negative = inhibition” value was -0.173%.
In the case of CCn1cc(-c2ccnc3[nH]c(-c4cccc(CN(C)C)c4)cc23)c(-c2ccc(NC(=O)N(C)C)cc2)n1, the “activity change, negative = inhibition” value was -12.5% [at 25.7 µM].
CCc1cc2c(cc1N1CCC(N3CCOCC3)CC1)C(C)(C)c1[nH]c3cc(C#N)ccc3c1C2=O was tested, and the “outcome” value was “inactive [at 25.7 µM]”.
